Results filed as inconclusive are left out. A call without a number means that no potency is given here. Calls of active or inactive are those of the source. Calls come from the whole dose curve; as a rule, active = well fitted inhibition curve with a large enough effect; inconclusive = small, poorly fitted or top-dose-only effect; inactive = no such curve, though single readings can be large or run the other way.
Potency is the fitted concentration of half-maximal effect.

Chain of Glutaminase kidney isoform, mitochondrial (Homo sapiens) (O94925 whole entry, looked up, canonical isoform): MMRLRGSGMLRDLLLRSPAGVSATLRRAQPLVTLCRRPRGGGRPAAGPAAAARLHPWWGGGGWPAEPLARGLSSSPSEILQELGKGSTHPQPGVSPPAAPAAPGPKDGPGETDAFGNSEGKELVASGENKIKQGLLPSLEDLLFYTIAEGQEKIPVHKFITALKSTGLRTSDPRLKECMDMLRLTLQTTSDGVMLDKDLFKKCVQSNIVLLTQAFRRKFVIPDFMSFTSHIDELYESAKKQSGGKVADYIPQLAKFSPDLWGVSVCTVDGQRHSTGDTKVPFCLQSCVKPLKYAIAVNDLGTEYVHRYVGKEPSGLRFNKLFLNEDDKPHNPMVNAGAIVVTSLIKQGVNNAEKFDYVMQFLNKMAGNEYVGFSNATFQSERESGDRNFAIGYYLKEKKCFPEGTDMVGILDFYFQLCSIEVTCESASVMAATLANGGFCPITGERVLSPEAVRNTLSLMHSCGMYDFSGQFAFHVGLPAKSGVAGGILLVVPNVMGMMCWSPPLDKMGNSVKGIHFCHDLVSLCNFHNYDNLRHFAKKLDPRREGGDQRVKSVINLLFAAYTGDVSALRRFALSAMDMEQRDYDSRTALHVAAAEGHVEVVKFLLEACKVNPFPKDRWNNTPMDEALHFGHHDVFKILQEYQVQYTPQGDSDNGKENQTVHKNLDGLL

This assay deals with Glutaminase kidney isoform, mitochondrial (Homo sapiens) (UniProt O94925). Put plainly: qHTS for Inhibitors of Glutaminase (GLS): LOPAC Validation (AID 624146). Note: nearly all actives have a fitted effect of over 60% in size. As to conditions: glutaminase enzyme activity inhibition; series mostly up to 46.1 µM. From the text:
Glutaminase (GLS) catalyzes the hydrolysis of glutamine into glutamate and ammonia. It plays a critical role in glutaminolysis, which is an important energy source for proliferating cells. It was shown that c-Myc, an oncogenic transcription factor known to regulate microRNAs and to stimulate cell proliferation, increases glutamine metabolism by stimulating the expression of GLS via direct suppression of miR23a and miR23b.
GLS is also thought to play a pathogenic role on HAD using a human HIV-1 infected macrophage system. […] GLS inhibition limits glutamate release and provides neuroprotection against HIV-1 infected macrophages.
The overall goal of this project is to identify small molecule inhibitors of GLS through quantitative high throughput screening (qHTS) of the MLSMR. A validated potent and selective inhibitor can be used as a tool molecule to further study the pharmacology of its target as well as explore its potential therapeutic application in cancer and inflammatory neurological disorders, such as HIV1-associated dementia (HAD) and multiple sclerosis.
NIH Chemical Genomics Center [NCGC]
NIH Molecular Libraries Probe Centers Network [MLPCN]
Assay Submitter (PI): Barbara S. Slusher, Johns Hopkins University
Three 3 uL of hKGA is dispensed into black well 1536-well plates in 45 mM KH2PO4 (pH 8.2), 0.02% Tween-20. Then 23 nL of compounds are added through pin tool transfer. To this, 1 uL of 1mM L-Glutamine and 1 uL of a solution of L-Glutamateoxidase, HRP, Amplex red are added. Plate is centrifuged for 25 sec before an initial fluorescence read is obtained on the ViewLux, after 30 min of RT incubation, the final read is taken on the ViewLux.
A general note: qHTS replaces the single test concentration by a dilution series.
`CC(=O)/C(C)=N/O`: the Potency entry was “inactive”. With `O=C1C2C=CC=CC2=NC(=S)N1CCN1CCC(=C(c2ccc(F)cc2)c2ccc(F)cc2)CC1` (stereo not given) the entry was “inactive”; with `N[C@H](C(=O)O)[C@H](O)C(=O)O`, “inactive”.

`[N-]=[N+]=Nc1ccc(C(=O)CSC[C@H](NC(=O)CC[C@H](N)C(=O)O)C(=O)NCC(=O)O)cc1`: the Potency result was “inactive”. With `O=[N+]([O-])c1cccc2c(Br)[nH]nc12` the entry was “inactive”; with `N[C@@H](CCCC(=O)O)C(=O)O`, “inactive”; with `CC(N)=O`, “inactive”. `C=CCn1c(=O)c2c(nc(-c3ccc(S(=O)(=O)O)cc3)n2C)n(C)c1=O`: the Potency result was “inactive”.

Regarding `CC1CCN(CC[C@H]2CCCN2S(=O)(=O)c2cccc(O)c2)CC1`, the Potency entry is “inactive”. With `NC(Cc1cccc(-c2ccccc2CP(=O)(O)O)c1)C(=O)O` (stereo not given) the entry was “inactive”; with `C=CC1(C)CC(=O)C2(O)C(C)(O1)C(OC(C)=O)C(O)C1C(C)(C)CCC(O)C12C` (stereo not given), “inactive”. The same measure for `O=C(O)C1CN(CCCP(=O)(O)O)CCN1` (stereo not given): “inactive”. The same measure for `Cc1cc2c(cc1Cl)N(C(=O)Nc1ccnc3ccccc13)CC2`: 7.08 µM (active).

With `NCC(O)(CS(=O)(=O)O)c1ccc(Cl)cc1` (stereo not given), the Potency entry is “inactive”.

For `COc1ccccc1N1CCN(CCCCNC(=O)c2ccc3ccccc3c2)CC1`, the Potency result was “inactive”. With `Cn1c(=O)[nH]c2ncn(C)c2c1=O` the entry was “inactive”; with `Cc1cc(Cn2cnc3c2C[C@@H](C(=O)O)N(C(=O)C(c2ccccc2)c2ccccc2)C3)ccc1N`, “inactive”. The same measure for `C[C@@]1(C2CCCC2)Cc2cc(OCC(=O)O)c(Cl)c(Cl)c2C1=O`: “inactive”; for `O=c1cc(-c2ccccc2)[nH]c2nc(Cl)ccc12`: “inactive”. For the compound `COc1ccc(-c2cc3ncc(C)n3c(Nc3ncccc3C(N)=O)n2)cc1OC`, the Potency entry is “inactive”.

Take `O=c1cc(O)cc(/C=C/c2ccc(O)c(O)c2)o1`: the Potency is 1.12 µM (active). The same measure for `O=C(O)c1cc(=O)cc(C(=O)O)[nH]1`: “inactive”; for `OC[C@H]1NC[C@@H](O)[C@@H]1O`: “inactive”. The same measure for `COc1ccc2c(c1)c(CC(=O)O)c(C)n2C(=O)c1ccccc1`: “inactive”; for `CCCCCC(O)CCCC(=O)O` (stereo not given): “inactive”; for `CN1CCCC1CCOC(C)(c1ccccc1)c1ccc(Cl)cc1` (stereo not given): “inactive”. Regarding `C=C(C)C1CC=C(C(=O)O)CC1` (stereo not given), the Potency entry is “inactive”. With `CCSC(=N)N` the entry was “inactive”; with `CNCCc1cnc(CCC(c2ccccc2)c2ccccc2)[nH]1`, “inactive”. The same measure for `COC(=O)[C@H](NC(=O)c1cc(-c2ccccc2)nc2ccccc12)c1ccccc1`: “inactive”; for `Nc1ccc(CCNc2ncnc3c2ncn3C2OC(CO)C(O)C2O)cc1` (stereo not given): “inactive”.

With `C=CC[C@H](N)C(=O)O`, the Potency entry was “inactive”. With `NCC(O)C1CCCCCCC1` (stereo not given) the entry was “inactive”; with `Cc1nc(N=Nc2ccc(S(=O)(=O)O)cc2S(=O)(=O)O)c(COP(=O)(O)O)c(C=O)c1O`, “inactive”. The same measure for `CC1=C(/C=C/C(C)=C/C=C/C(C)=C\C(=O)O)C(C)(C)CCC1`: “inactive”; for `COc1ccc2c(c1)CCC1C2CC[C@@]2(C)C1CC[C@@H]2NCCCCCCN1C(=O)C=CC1=O` (stereo not given in full): “inactive”; for `O=c1ccc2c(OCCCCc3ccccc3)c3ccoc3cc2o1`: “inactive”. The same measure for `Cc1cccc(C)c1OCC(N)C(C)C` (stereo not given): “inactive”; for `CCCCS(=N)(=O)CC[C@H](N)C(=O)O` (stereo not given in full): “inactive”; for `NC1(C(=O)O)CC1`: “inactive”.

The values above are taken from PubChem BioAssay (NCATS).
